In the supplement of paper PMC3545927:
The other results are listed elsewhere or left out. No count for the full screen is at hand.

Target: furin, P09958
Assay: furin cleavage Z-score vs untreated control; higher = more cleavage, active = 3.5 or more, inactive = 1 or less, 8 variable residues between constant flanks
Summary of the method: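 Abundance of DNA freed from bead-bound 8-mer peptide–cDNA fusions by purified furin was measured as sequencing read counts after PCR adapter tagging. Cutting ran 7.5, 15 or 30 min in 0.01 ml of 50 mM HEPES pH 7.5 with CaCl2 and NaCl at 1:10 enzyme:substrate. The cleavage Z-score expresses these log counts against furin-free reactions after lowess adjustment and median absolute deviation scaling.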

furin, P09958, sequence (P09958 whole entry): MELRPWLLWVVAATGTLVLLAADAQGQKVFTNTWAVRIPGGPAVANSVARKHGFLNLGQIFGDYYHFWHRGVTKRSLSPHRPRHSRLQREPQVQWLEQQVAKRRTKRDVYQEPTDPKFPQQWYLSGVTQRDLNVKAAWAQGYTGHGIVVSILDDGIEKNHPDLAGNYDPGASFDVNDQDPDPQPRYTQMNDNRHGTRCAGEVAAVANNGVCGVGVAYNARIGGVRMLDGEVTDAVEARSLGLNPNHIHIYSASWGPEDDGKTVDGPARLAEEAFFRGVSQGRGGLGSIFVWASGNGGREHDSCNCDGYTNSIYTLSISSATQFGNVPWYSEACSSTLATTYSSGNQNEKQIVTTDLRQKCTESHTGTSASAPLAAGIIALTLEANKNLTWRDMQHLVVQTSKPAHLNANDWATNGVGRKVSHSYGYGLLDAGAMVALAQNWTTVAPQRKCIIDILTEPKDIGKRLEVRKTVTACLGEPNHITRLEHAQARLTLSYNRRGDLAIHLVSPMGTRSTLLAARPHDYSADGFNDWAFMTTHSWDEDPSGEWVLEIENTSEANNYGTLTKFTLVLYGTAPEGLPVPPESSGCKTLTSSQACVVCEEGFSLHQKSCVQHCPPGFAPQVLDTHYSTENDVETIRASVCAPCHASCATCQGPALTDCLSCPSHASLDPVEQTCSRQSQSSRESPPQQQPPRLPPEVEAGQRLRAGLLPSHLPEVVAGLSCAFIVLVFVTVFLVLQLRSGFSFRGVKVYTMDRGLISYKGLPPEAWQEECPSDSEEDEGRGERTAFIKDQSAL

| Sequence | furin cleavage Z-score (7.5 min) | furin cleavage Z-score (15 min) | furin cleavage Z-score (30 min) |
| --- | --- | --- | --- |
| CANIEEVALSAGNASASA [HC841] | 0.342 (inactive) | 0.83 (inactive) | -1.19 (inactive) |
| CAIKKRRRRRAGNASASA [FS-33] | 7.42 (active) | 7.44 (active) | 6.1 (active) |
| CAFYLRRRRRAGNASASA [FS-527] | 2.84 | 3.02 | 3.78 (active) |
| CAIKKRFQTTAGNASASA [FS-1881] | -0.863 (inactive) | -1.06 (inactive) | -0.368 (inactive) |
| CASMVGNWAKAGNASASA [HC342] | 1.34 | 0.0553 (inactive) | 0.702 (inactive) |
| CASKPCSAHLAGNASASA [HC2494] | 1.46 | 0.933 (inactive) | 0.45 (inactive) |
| CATRARLSRPAGNASASA [FS-1098] | -0.0765 (inactive) | -0.0832 (inactive) | -0.467 (inactive) |
| CAARPRRARQAGNASASA [FS-1585] | 9.65 (active) | 12 (active) | 7.48 (active) |
| CAARARLGRQAGNASASA [FS-400] | 5.77 (active) | 6.39 (active) | 5.75 (active) |
| CASQARLGRIAGNASASA [FS-301] | -1.06 (inactive) | -0.739 (inactive) | -0.311 (inactive) |
| CAARARLPRDAGNASASA [FS-1185] | 9.09 (active) | 9.62 (active) | 6.75 (active) |
| CAARGRGGRDAGNASASA [FS-978] | 0.0621 (inactive) | -0.261 (inactive) | -0.608 (inactive) |
| CAACPRRARGAGNASASA [FS-1297] | -0.34 (inactive) | -0.615 (inactive) | -0.259 (inactive) |
| CATWMNSTGFAGNASASA [HC437] | 0.658 (inactive) | 2.27 | -0.141 (inactive) |
| CATTPCSGSDAGNASASA [HC1931] | -0.759 (inactive) | -0.942 (inactive) | -0.913 (inactive) |
| CARPKRADTFAGNASASA [FS-2054] | 5.65 (active) | 7.21 (active) | 7.85 (active) |
| CARPKRYFTIAGNASASA [FS-2579] | -0.409 (inactive) | -0.643 (inactive) | -0.0555 (inactive) |
| CARPKRCPRSAGNASASA [FS-2055] | 7.03 (active) | 6.47 (active) | 5.65 (active) |
| CARHIRKRRSAGNASASA [FS-1157] | 13.5 (active) | 13.3 (active) | 9.11 (active) |
| CARPKRLDSAAGNASASA [FS-2578] | -0.648 (inactive) | -0.15 (inactive) | 0.332 (inactive) |
| CARPSGMFDSAGNASASA [HC914] | -0.826 (inactive) | -0.415 (inactive) | -0.285 (inactive) |
| CARPSRKRRSAGNASASA [FS-1070] | 12.8 (active) | 11.6 (active) | 9.65 (active) |
| CASTPCSALLAGNASASA [HC2545] | 0.599 (inactive) | 1.06 | 0.284 (inactive) |

| Sequence | furin cleavage Z-score (7.5 min) | furin cleavage Z-score (15 min) | furin cleavage Z-score (30 min) |
| --- | --- | --- | --- |
| CATTPLARAAAGNASASA [HC1565] | -0.63 (inactive) | 1.08 | -0.687 (inactive) |
| CADITKLLLAAGNASASA [HC604] | -1.43 (inactive) | 0.163 (inactive) | 0.0126 (inactive) |
| CAGERRKRRSAGNASASA [FS-425] | 14.4 (active) | 13.6 (active) | 11 (active) |
| CAAGKRKRRSAGNASASA [FS-1299] | 12.8 (active) | 14.7 (active) | 10.5 (active) |
| CAEISRKRRSAGNASASA [FS-649] | 10.9 (active) | 9.94 (active) | 7.56 (active) |
| CAEFERRWRSAGNASASA [FS-230] | -1.8 (inactive) | -0.415 (inactive) | 0.059 (inactive) |
| CAGSHMKRRSAGNASASA [FS-659] | -0.564 (inactive) | 0.785 (inactive) | 1.98 |
| CAEIKRKWRSAGNASASA [FS-21] | 2.15 | 3.65 (active) | 5.04 (active) |
| CAAGKRVYYLAGNASASA [HC1559] | -0.901 (inactive) | 0.829 (inactive) | -0.892 (inactive) |
| CAEVACHRPSAGNASASA [HC2343] | 0.99 (inactive) | 0.762 (inactive) | 1.27 |
| CACPTDCFRKAGNASASA [HC451] | 0.183 (inactive) | -0.762 (inactive) | -0.961 (inactive) |
| CAVVLVGLMAAGNASASA [HC571] | -0.371 (inactive) | 0.0646 (inactive) | -0.205 (inactive) |
| CASLHSYSPGAGNASASA [HC1607] | -1.22 (inactive) | 0.427 (inactive) | 0.0666 (inactive) |
| CAPTSGDVVVAGNASASA [HC874] | -0.612 (inactive) | 0.813 (inactive) | -0.497 (inactive) |
| CAEVVTSTVVAGNASASA [HC2230] | -0.163 (inactive) | -0.129 (inactive) | -0.367 (inactive) |
| CARVKRSVVVAGNASASA [FS-2840] | 8.15 (active) | 9.71 (active) | 8.81 (active) |
| CAFTPSPVVVAGNASASA [HC415] | -0.406 (inactive) | -0.269 (inactive) | -0.296 (inactive) |
| CARKKRSVVVAGNASASA [DV4] | 9.41 (active) | 10.1 (active) | 9.47 (active) |
| CARCRRCVVVAGNASASA [FS-2327] | -0.669 (inactive) | 0.654 (inactive) | 1.36 |
| CARVKKSVEVAGNASASA [FS-3118] | 4.33 (active) | 7.31 (active) | 8.17 (active) |
| CAPRKKRTVVAGNASASA [HC1324] | 11.4 (active) | 13.7 (active) | 11.3 (active) |
| CAEVTTSTWVAGNASASA [HC2198] | -0.604 (inactive) | 0.139 (inactive) | -0.711 (inactive) |
| CARVVTSTWVAGNASASA [HC2153] | 1.81 | 1.03 | 0.0503 (inactive) |
